Here are results for eight compounds from PubChem BioAssay (NCI).

Test systems include DU-145 prostate; K-562 leukemia; MALME-3M melanoma; MDA-MB-231 breast; RXF 393 renal; SF-268 CNS; SF-295 CNS; SF-539 CNS; UACC-257 melanoma; M14 melanoma; HCT-15 colon; SNB-75 CNS; SNB-19 CNS; U251 CNS; PC-3 prostate; SK-MEL-5 melanoma; UACC-62 melanoma; LOX IMVI melanoma; SK-MEL-28 melanoma; HT29 colon.
Holding throughout (assay): NCI-60 one-dose screen, 48 h (100 = growth as untreated, 0 = no growth, -100 = all killed)
What all share (conditions): 10 µM unless noted

About 83,000 compounds went through this panel and 20% of them were active in at least one assay; those are over-represented in the sample as a whole.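 The endpoint reported here, percent growth, reads 100 for growth as untreated, 0 for no net growth and -100 for all cells dead.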 Values without a mark were called inactive. The source made the active and inactive calls. Rule for the calls: active = growth percent below 10; inactive = the rest.

Consider `CCCCCCCCCOc1c(OC)cc(C2CC(=O)Nc3c2c(C)nn3-c2nc3ccccc3[nH]2)cc1OC` (configuration not stated), for which the growth in the experiment on DU-145 prostate is 1.94% (active); in the experiment with K-562 leukemia, 9.07% (active); in the experiment with MALME-3M melanoma, -58.3% (active); in the experiment with MDA-MB-231 breast, -75% (active); with RXF 393 renal, -83.4% (active); with SF-268 CNS it was -58.8% (active). Also, the growth in the experiment on SF-295 CNS is -59.1% (active); in the experiment on SF-539 CNS, -86.3% (active); with UACC-257 melanoma, 15.5%; in the experiment on M14 melanoma, -25.5% (active); in the experiment with HCT-15 colon it was -30.8% (active); in the experiment on SNB-75 CNS, -48.8% (active). Also, the growth in the experiment on SNB-19 CNS was -4% (active); in the experiment on U251 CNS, -51.6% (active); with PC-3 prostate, -3.05% (active); in the experiment on SK-MEL-5 melanoma, -99.4% (active); in the experiment with UACC-62 melanoma, -62.4% (active); in the experiment with LOX IMVI melanoma it was -95.8% (active). For the same compound, the growth in the experiment on SK-MEL-28 melanoma was -47.4% (active).
Take `CC(C)(C)OC(=O)Nc1ccc2c(c1)C(NC(=O)Nc1cccc(C#N)c1)CC(C)(C)O2` (configuration not stated): the growth with DU-145 prostate is 71.6%; in the experiment with K-562 leukemia, 23.3%; in the experiment with MALME-3M melanoma it was 39%; in the experiment on MDA-MB-231 breast it was 68.8%; in the experiment with RXF 393 renal it was 72.4%; in the experiment with SF-268 CNS, 53.4%. The growth was 31.9% with SF-295 CNS; 66.8% in the experiment with SF-539 CNS; 27.2% in the experiment with UACC-257 melanoma; 47.5% with M14 melanoma; 34.2% with HCT-15 colon; 71.8% in the experiment on SNB-75 CNS. Besides, the growth is 52.4% with SNB-19 CNS; 32.7% in the experiment on U251 CNS; 30.5% with PC-3 prostate; -5.57% (active) in the experiment with SK-MEL-5 melanoma; 34.6% with UACC-62 melanoma; 26.9% in the experiment with LOX IMVI melanoma. In the experiment with SK-MEL-28 melanoma, the growth was 74.7%.
Take `COc1ccc(C2=Nc3c(N)ncnc3NC(c3ccc4c(c3)OCO4)C2)cc1` (configuration not stated): the growth in the experiment on DU-145 prostate is 97.1%; in the experiment with K-562 leukemia, 113%; with MALME-3M melanoma, 105%; in the experiment with MDA-MB-231 breast, 73.9%; in the experiment on RXF 393 renal, 66%; in the experiment with SF-268 CNS, 89.6%. Moreover, the growth was 118% in the experiment on SF-295 CNS; 90.3% in the experiment on SF-539 CNS; 116% in the experiment on UACC-257 melanoma; 73.8% in the experiment with M14 melanoma; 94.8% in the experiment with HCT-15 colon; 66.2% with SNB-75 CNS. Also, the growth with SNB-19 CNS was 85%; with U251 CNS, 94.3%; in the experiment with PC-3 prostate, 77.2%; with SK-MEL-5 melanoma, 88.2%; with UACC-62 melanoma it was 80.6%; in the experiment with LOX IMVI melanoma it was 94%. For the same compound, in the experiment with SK-MEL-28 melanoma, the growth is 101%.
Regarding `CCN(CC)c1ccc(C(=O)c2ccc(N(CC)CC)cc2)cc1`, the growth is 20.2% in the experiment on DU-145 prostate; 14.7% with K-562 leukemia; 67.2% in the experiment on MALME-3M melanoma; 18.4% in the experiment with MDA-MB-231 breast; -36.5% (active) in the experiment on RXF 393 renal; 45.6% in the experiment on SF-268 CNS. Further, the growth with SF-295 CNS was 11%; in the experiment on SF-539 CNS, 0.464% (active); with UACC-257 melanoma, 76.2%; in the experiment with M14 melanoma it was 0.748% (active); in the experiment on HCT-15 colon, 27.4%; in the experiment on SNB-75 CNS, -11.9% (active). Moreover, the growth with SNB-19 CNS is 38.7%; in the experiment on U251 CNS it was 20.8%; in the experiment on PC-3 prostate, 26.4%; with SK-MEL-5 melanoma it was 23.7%; with UACC-62 melanoma, 37.6%; in the experiment with LOX IMVI melanoma, 32.6%. Besides, the growth in the experiment with SK-MEL-28 melanoma was 51.3%.
Regarding `C=C1C(=O)O[C@H]2[C@H]1CC/C(CNC(=O)/C=C/c1ccc(Cl)cc1Cl)=C\CC[C@@]1(C)O[C@@H]21`, the growth in the experiment on DU-145 prostate is -80.7% (active); with K-562 leukemia, -31.2% (active); in the experiment on MALME-3M melanoma, -89.8% (active); with MDA-MB-231 breast, -42.1% (active); with RXF 393 renal it was -84.6% (active); with SF-268 CNS, -69.7% (active). The growth with SF-295 CNS was 39.2%; in the experiment with SF-539 CNS, -72.4% (active); in the experiment on UACC-257 melanoma it was -51.7% (active); in the experiment on M14 melanoma, -57.5% (active); in the experiment with HCT-15 colon it was -64% (active); in the experiment with SNB-75 CNS it was 21.3%. For the same compound, the growth with SNB-19 CNS is 37.4%; in the experiment on U251 CNS it was 8.28% (active); in the experiment on PC-3 prostate, -26.4% (active); in the experiment on SK-MEL-5 melanoma, 3.01% (active); in the experiment on UACC-62 melanoma, -65.2% (active); in the experiment on LOX IMVI melanoma, -97.2% (active). In addition, in the experiment on SK-MEL-28 melanoma, the growth is -68.2% (active).
In the case of `CC1CC(C(C)(C)C)C(=O)C(C(C)(C)C)C1` (configuration not stated), the growth in the experiment on DU-145 prostate was 112%; in the experiment with K-562 leukemia, 102%; in the experiment with MALME-3M melanoma, 105%; with MDA-MB-231 breast, 109%; with RXF 393 renal, 112%; in the experiment on SF-268 CNS, 103%. Moreover, the growth in the experiment with SF-295 CNS was 105%; in the experiment on SF-539 CNS, 101%; in the experiment with UACC-257 melanoma, 102%; with M14 melanoma, 118%; with HT29 colon, 93.4%; in the experiment with SNB-75 CNS it was 105%. For the same compound, the growth was 106% with SNB-19 CNS; 105% in the experiment with U251 CNS; 108% in the experiment with PC-3 prostate; 105% with SK-MEL-5 melanoma; 100% in the experiment on UACC-62 melanoma; 106% with LOX IMVI melanoma. Further, in the experiment with SK-MEL-28 melanoma, the growth was 116%.
As to `CN1CCN(CCCOc2ccc3nc(Nc4ccc(F)c(F)c4)ccc3c2)CC1`, the growth with DU-145 prostate is 39.9%; in the experiment on K-562 leukemia, -30.3% (active); in the experiment with MALME-3M melanoma, 3.13% (active); with MDA-MB-231 breast, -31.6% (active); with RXF 393 renal, 48.6%; with SF-268 CNS, 46.5%. Further, the growth in the experiment with SF-295 CNS is -51.4% (active); in the experiment on SF-539 CNS it was 14.3%; with UACC-257 melanoma, -52.9% (active); with M14 melanoma it was -53.1% (active); in the experiment with HT29 colon, -36.2% (active); in the experiment with SNB-75 CNS, 24.3%. In addition, the growth in the experiment on SNB-19 CNS is 26.5%; in the experiment with U251 CNS, 13.7%; with PC-3 prostate it was 22.5%; with SK-MEL-5 melanoma it was -6.85% (active); in the experiment with UACC-62 melanoma, -67.1% (active); in the experiment on LOX IMVI melanoma, -89.5% (active). The growth with SK-MEL-28 melanoma is -67.4% (active).
Take `CC1=CN2C(=O)C3C4=C(CCCC4)SC3N=C2CN1c1c(C)cccc1C` (configuration not stated): the growth in the experiment on DU-145 prostate is 104%; in the experiment on K-562 leukemia, 45.8%; with MALME-3M melanoma, 89.7%; in the experiment on MDA-MB-231 breast it was 83.9%; in the experiment with RXF 393 renal, 67%; in the experiment on SF-268 CNS it was 89.1%. In addition, the growth in the experiment on SF-295 CNS was 81.6%; in the experiment on SF-539 CNS, 96.7%; with UACC-257 melanoma, 99.4%; with M14 melanoma, 96.6%; in the experiment with HT29 colon, 84%; in the experiment with SNB-75 CNS, 106%. The growth in the experiment with SNB-19 CNS was 104%; with U251 CNS, 65%; in the experiment with PC-3 prostate, 63.4%; in the experiment with SK-MEL-5 melanoma, 87.2%; in the experiment on UACC-62 melanoma it was 66.4%; with LOX IMVI melanoma it was 79.2%. In addition, the growth in the experiment with SK-MEL-28 melanoma was 110%.
